Shown are actives, neighbours in structure and some others; about 4.1% of the full set was active somewhere.
ssDAF-12 act: S. stercoralis DAF-12 nuclear receptor activators, primary screen, cell-based, luminescence, HEK293, GRIP1 co-expression, lit1-tk-luc; Nuclear hormone receptor DAF-12 (Strongyloides stercoralis); HEK293 ssDAF-12/GRIP1 lit1-tk-luc reporter; % of 3 µM dafachronic acid response; activation, % at 6.8 µM; 1% of 370,000 active; AID 652126, 2013;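 active = activation above the mean over all tested compounds plus 3 SD, cut at about 0.9% in these data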;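 also: 0% = DMSO-only wells and 100% = 3 µM delta7-dafachronic acid wells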
DAX1 inh-1: DAX1 (NR0B1) inhibitors on StAR promoter, primary screen, cell-based, luminescence, SF-1 (NR5A1), full-length DAX-1 | AID 652010, 2013 | 1.1% of 370,000 active | HEK293T StAR-luciferase reporter, SF-1/DAX-1 repression relief | inhibition, % at 6.8 µM;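 active = inhibition above the mean over all tested compounds plus 3 SD, cut at about 3.6% in these data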;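 also: 0% = DAX-1 cells with DMSO and 100% = cells lacking DAX-1 with DMSO; higher inhibition means more luminescence from relief of DAX-1 repression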
hcDAF-12 act: H. contortus DAF-12 nuclear receptor activators, primary screen, cell-based, luminescence, HEK293, lit1-tk-luc reporter | HEK293 hcDAF-12 lit1-tk-luc reporter; 0% DMSO, 100% Δ7-dafachronic acid | activation, % at 6.8 µM | 1.4% of 370,000 active;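 active = activation above the mean of all tested compounds plus 3 SD, cut at about 5.5% in these data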;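 also: 100% = response to 3 µM Δ7-dafachronic acid high control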
hgDAF-12 ag: H. glycines DAF-12 receptor agonists, primary screen, cell-based, luminescence, HEK293, GAL4 fusion, UAS-luciferase; HEK293 GAL4-hgDAF12 UAS-luciferase reporter, agonist luminescence; normalized to butyrate control; 1.8% of 370,000 active; Nuclear hormone receptor DAF-12 (Heterodera glycines), GAL4 fusion; activation, % at 6.8 µM;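 active = activation above a cutoff set at the mean of all screened compounds plus 3 SD, cut at about 10% in these data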;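 also: 0% = DMSO wells and 100% = sodium butyrate wells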
DAX1 inh-2: DAX1 (NR0B1) inhibitors, primary screen, cell-based, HEK293, Gal4-DAX1, luciferase luminescence. 0.99% of 340,000 active. Nuclear receptor subfamily 0 group B member 1 (Homo sapiens), P51843. inhibition, % at 6.75 µM. HEK293 Gal4-DAX1 luciferase reporter;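 active = inhibition above the mean over all tested compounds plus 3 SD, cut at about 4.2% in these data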;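 also: 0% = DAX1-transfected cells with DMSO and 100% = empty-vector control cells with DMSO; inhibition shows as a rise in luminescence from relieved DAX1 repression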
Target sequence (P51843 207-470 limits assumed): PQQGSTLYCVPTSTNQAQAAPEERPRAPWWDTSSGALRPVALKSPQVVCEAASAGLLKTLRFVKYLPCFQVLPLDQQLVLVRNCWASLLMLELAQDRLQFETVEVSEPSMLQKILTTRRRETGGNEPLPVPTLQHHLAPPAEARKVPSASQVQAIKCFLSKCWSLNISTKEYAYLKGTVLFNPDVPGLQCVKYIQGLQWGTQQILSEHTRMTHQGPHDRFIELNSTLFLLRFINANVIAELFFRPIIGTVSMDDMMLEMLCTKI
An asterisk follows results filed as active; · = not tested or not shown.

SMILES	ssDAF-12 act	DAX1 inh-1	hcDAF-12 act	hgDAF-12 ag	DAX1 inh-2
Cc1cccc(NC(=O)Nc2ccc(C)c(C)c2)n1	0.6	0.8	6.2*	6.7	2.0
CS(=O)(=O)c1ccc2nc(NC(=O)c3cccc([N+](=O)[O-])c3)sc2c1	0.1	-0.1	3.3	10.7*	0.9
COc1ccc(N/C(C)=C/C(=S)Nc2ccccc2)cc1	0.3	1.4	10.2*	19.2*	-0.8
CCCCNS(=O)(=O)/C=C/c1ccccc1CNC(=O)OC(C)(C)C	-1.5	-1.0	-2.9	-0.2	·
O=C(NC1CCCc2ccccc21)C1CCN(c2c3c(nc4ncnn24)CCC3)CC1 (centres undefined)	1.1*	0.4	-1.3	-0.4	-1.2
CCOC(=O)[C@]12CCCCC/C=C\1N(CCc1ccc(Cl)cc1)C(=O)[C@H]2CC(=O)NCc1ccc(OC)c(OC)c1	-1.5	-0.9	-2.8	3.4	·
NC(=O)CSc1nnc(-c2ccc3c(c2)OCO3)o1	2.8*	3.2	2.9	12.7*	·
CCC(C(=O)Nc1ccccc1N1CCCC1)c1ccccc1Cl (centres undefined)	-1.2	-1.6	-2.3	1.3	·
O=C(Nc1ccc(-c2nc3ncccc3o2)cc1)c1ccc(Br)o1	-1.0	-0.7	-1.6	-1.2	-2.5
NC(CCc1ccccc1)c1csc(NC(=O)Nc2cccc(C(F)(F)F)c2)n1 (centres undefined)	-1.2	0.6	0.2	-2.5	·
O=C(Nc1ccccc1Cl)c1cc(=O)c2ccccc2o1	-0.7	0.7	0.5	10.3	1.8
COc1cc(C(c2c(C(=O)O)[nH]c3ccccc23)c2c(C(=O)O)[nH]c3ccccc23)ccc1OCc1ccccc1	0.5	-0.2	5.9*	0.5	1.2
COc1ccc(S[C@]2(C(=O)N3CCCC3)CC(=O)N(C(=O)/C=C/c3ccccc3)[C@@H]2c2ccc(OC)cc2)cc1	-0.7	-3.0	-2.0	-3.5	·
CN(C)N1C(N)=C(C#N)C(c2cccc3ccccc23)C2=C1CC(c1ccccc1)CC2=O (centres undefined)	-1.7	0.0	0.4	-0.9	5.6*
c1ccc(-c2nnc(-c3ccccc3)nn2)cc1	1.0*	1.1	5.4	8.6	·
c1ccc(-c2noc(CC3CCCCC3)n2)nc1	-0.9	3.9*	5.4	12.4*	1.6
CNC(=O)c1c(Br)cnn1-c1ccc(C)cc1	-0.7	3.7*	3.5	12.2*	0.8
O=C(Nc1cccc(F)c1)Nc1nnc([C@@H]2C[C@H](O)[C@@H](CO)O2)s1	-0.7	2.6	3.7	4.7	·
Cc1ccc(/C=N/OC(=O)c2c(C)noc2-c2snnc2C)cc1	-1.4	0.2	0.0	0.4	5.7*
C[n+]1cn(/N=C/c2ccccc2)c2ccccc21	-1.4	0.1	5.8*	-1.0	-1.3
O=C(Cc1c[nH]c2ccccc12)Nc1ccc(Nc2ccncc2)cc1	0.3	0.1	6.0*	-1.8	·
COP(=O)(OC)C(Cc1ccccc1)NC(=O)CNC(=O)OCc1ccccc1 (centres undefined)	-0.5	-0.3	-2.2	-0.4	·
C=CCN1C(=O)[C@H](CC(=O)NCc2ccccc2)[C@@]2(C(=O)OCC)CCCC=C12	-0.8	-0.2	-2.1	1.9	·
CCCC(=O)Nc1ccc(NC(=O)c2ccco2)c(OC)c1	-0.4	3.7*	1.9	5.8	1.3
O=C(NC1CCCCN(Cc2ccc(OC(F)(F)F)cc2)C1=O)c1cccc(C(F)(F)F)c1 (centres undefined)	-1.2	-0.8	-0.6	3.1	·
SMILES	ssDAF-12 act	DAX1 inh-1	hcDAF-12 act	hgDAF-12 ag	DAX1 inh-2
Cc1c(Br)c([N+](=O)[O-])nn1CC(=O)N1CCN(C23CC4CC(CC(C4)C2)C3)CC1	-0.7	-0.3	0.4	-1.0	0.5
COc1ccc(Cn2cc(COC(=O)N3CCCC3)nn2)cc1	-1.1	-1.0	-0.3	0.1	·
O=C(Nc1ccc(Cl)cc1)N1CCC(CO)(Cc2ccccc2)CC1	-1.7	-1.5	-0.8	0.1	-0.7
Cc1cc(CNC(=O)c2ccc3nc(Cc4ccccc4F)oc3c2)nn1C	-0.7	2.4	2.3	11.5*	2.0
Cc1cccc(OCC(=O)Oc2ccc(Cl)cc2)c1	-1.4	0.0	-1.0	0.6	1.0
CSc1ccc(-c2nnn(Cc3ccccn3)n2)cc1	-0.5	1.7	0.4	12.2*	0.5
Cc1cccc(OCc2n[nH]c(=S)n2-c2ccccc2)c1	-2.1	-0.6	-1.2	-2.4	2.3
CN(C)S(=O)(=O)N1CCc2ccccc21	0.2	0.6	3.5	2.7	0.3
COc1ccc(NC(=O)C2(C)Cc3c(-c4cccc(C(N)=O)c4)ccnc3O2)cn1 (centres undefined)	-1.2	-3.0	-2.3	2.1	·
NS(=O)(=O)c1cccc(NC(=O)c2cc(=O)c3ccccc3o2)c1	-1.0	0.1	1.8	4.5	4.8*
CC(C)[C@H](NC(=O)N1CC(=O)Nc2ccccc21)C(=O)N[C@H](Cc1c[nH]c2ccccc12)C(=O)O	1.6*	1.4	3.3	1.1	4.0
COC(=O)c1ccc(NC(=O)Nc2cccc(F)c2)cc1	-0.4	0.2	-0.9	11.4*	0.8
N/C(=N\OC(=O)Cc1cccc2ccccc12)c1ccccn1	-0.1	1.5	5.8*	6.1	1.9
N#C/C(=C\c1ccccc1O)C(=O)Nc1ccccn1	0.7	0.2	5.8*	4.3	1.2
Cc1cccc(NC(=O)/C=C/c2cccs2)n1	-0.4	3.1	6.2*	12.9*	1.0
CSc1ccccc1OCc1cc(C(=O)NC2CCOC(C)(C)C2)no1 (centres undefined)	-1.4	-0.3	-1.2	1.6	-0.7
Clc1ccccc1OCc1nnc(-c2ccccc2)o1	-0.9	1.0	2.3	12.8*	0.8
Cc1ccc2c(c1)c1c(n2CC(O)CNC(C)(C)C)CCCC1 (centres undefined)	-1.5	0.8	0.5	-3.1	-0.2
Cc1ccc(SCc2ccc(C(=O)Nc3nccs3)o2)cc1	-0.3	1.6	0.2	7.2	1.2
CCC(=O)Nc1c(C(=O)Nc2ccc3c(c2)OCCO3)oc2ccccc12	-0.3	3.3	3.5	9.2	0.1

Screening results deposited in PubChem BioAssay by The Scripps Research Institute Molecular Screening Center.
